Results on 33 molecules are retold here after publication PMC9911399, “Two distinct binding modes provide the RNA-binding protein RbFox with extraordinary sequence specificity”.

The labels stand for the following.
B1: AGAAAUU (DNA:RNA)
RNA: GGGAGACCGGAAUUCAGAUUGUCCAGAAAUUUUAAAUCCCGUCGUAGCCACCA
DNA 1: CAATCTGAATTCCGGTCTCCC
DNA 2: TGGTGGCTACGACGGGATT
B2: UCAAUAA (DNA:RNA)
RNA: B1 RNA with A25U, G26C, A29U, U30A, U31A
DNA 1: CAATCTGAATTCCGGTCTCCC
DNA 2: TGGTGGCTACGACGGGATT
B3: ACAGCAG (DNA:RNA)
RNA: B1 RNA with G26C, A28G, A29C, U30A, U31G
DNA 1: CAATCTGAATTCCGGTCTCCC
DNA 2: TGGTGGCTACGACGGGATT
B4: CUCGUGG (DNA:RNA)
RNA: GGGAGACCGGAAUUCAGAUUGUCCCUCGUGGUUAAAUCCCGUCGUAGCCACCA
DNA 1: CAATCTGAATTCCGGTCTCCC
DNA 2: TGGTGGCTACGACGGGATT
B5: UGGGGCU (DNA:RNA)
RNA: B1 RNA with A25U, A27G, A28G, A29G, U30C
DNA 1: CAATCTGAATTCCGGTCTCCC
DNA 2: TGGTGGCTACGACGGGATT
B6: CGGCUAG (DNA:RNA)
RNA: B4 RNA with U26G, C27G, G28C, G30A
DNA 1: CAATCTGAATTCCGGTCTCCC
DNA 2: TGGTGGCTACGACGGGATT
B7: CUGGGCU (DNA:RNA)
RNA: B4 RNA with C27G, U29G, G30C, G31U
DNA 1: CAATCTGAATTCCGGTCTCCC
DNA 2: TGGTGGCTACGACGGGATT
B8: GGGCUAG (DNA:RNA)
RNA: B4 RNA with C25G, U26G, C27G, G28C, G30A
DNA 1: CAATCTGAATTCCGGTCTCCC
DNA 2: TGGTGGCTACGACGGGATT
B9: GGGCUUG (DNA:RNA)
RNA: B1 RNA with A25G, A27G, A28C, A29U, U31G
DNA 1: CAATCTGAATTCCGGTCTCCC
DNA 2: TGGTGGCTACGACGGGATT
B10: UGGGCUU (DNA:RNA)
RNA: B1 RNA with A25U, A27G, A28G, A29C
DNA 1: CAATCTGAATTCCGGTCTCCC
DNA 2: TGGTGGCTACGACGGGATT
B11: GGGCGCU (DNA:RNA)
RNA: B1 RNA with A25G, A27G, A28C, A29G, U30C
DNA 1: CAATCTGAATTCCGGTCTCCC
DNA 2: TGGTGGCTACGACGGGATT
B12: GUCGGGC (DNA:RNA)
RNA: B4 RNA with C25G, U29G, G31C
DNA 1: CAATCTGAATTCCGGTCTCCC
DNA 2: TGGTGGCTACGACGGGATT
B13: GGCUAGU (DNA:RNA)
RNA: B1 RNA with A25G, A27C, A28U, U30G
DNA 1: CAATCTGAATTCCGGTCTCCC
DNA 2: TGGTGGCTACGACGGGATT
B14: GGGGGGC (DNA:RNA)
RNA: B4 RNA with C25G, U26G, C27G, U29G, G31C
DNA 1: CAATCTGAATTCCGGTCTCCC
DNA 2: TGGTGGCTACGACGGGATT
B15: CGGGCGC (DNA:RNA)
RNA: B4 RNA with U26G, C27G, U29C, G31C
DNA 1: CAATCTGAATTCCGGTCTCCC
DNA 2: TGGTGGCTACGACGGGATT
B16: GGGGCGC (DNA:RNA)
RNA: B4 RNA with C25G, U26G, C27G, U29C, G31C
DNA 1: CAATCTGAATTCCGGTCTCCC
DNA 2: TGGTGGCTACGACGGGATT
B17: UAGUGAU (DNA:RNA)
RNA: B1 RNA with A25U, G26A, A27G, A28U, A29G, U30A
DNA 1: CAATCTGAATTCCGGTCTCCC
DNA 2: TGGTGGCTACGACGGGATT
B18: CACUUCG (DNA:RNA)
RNA: B4 RNA with U26A, G28U, G30C
DNA 1: CAATCTGAATTCCGGTCTCCC
DNA 2: TGGTGGCTACGACGGGATT
B19: GUCUGUU (DNA:RNA)
RNA: B1 RNA with A25G, G26U, A27C, A28U, A29G
DNA 1: CAATCTGAATTCCGGTCTCCC
DNA 2: TGGTGGCTACGACGGGATT
B20: GGGUUAG (DNA:RNA)
RNA: B4 RNA with C25G, U26G, C27G, G28U, G30A
DNA 1: CAATCTGAATTCCGGTCTCCC
DNA 2: TGGTGGCTACGACGGGATT
B21: CUGAUGG (DNA:RNA)
RNA: B4 RNA with C27G, G28A
DNA 1: CAATCTGAATTCCGGTCTCCC
DNA 2: TGGTGGCTACGACGGGATT
B22: AGAACUG (DNA:RNA)
RNA: B1 RNA with A29C, U31G
DNA 1: CAATCTGAATTCCGGTCTCCC
DNA 2: TGGTGGCTACGACGGGATT
B23: GCAAAGC (DNA:RNA)
RNA: B1 RNA with A25G, G26C, U30G, U31C
DNA 1: CAATCTGAATTCCGGTCTCCC
DNA 2: TGGTGGCTACGACGGGATT
B24: UUGCGGA (DNA:RNA)
RNA: B4 RNA with C25U, C27G, G28C, U29G, G31A
DNA 1: CAATCTGAATTCCGGTCTCCC
DNA 2: TGGTGGCTACGACGGGATT
B25: GGCUUUU (DNA:RNA)
RNA: B1 RNA with A25G, A27C, A28U, A29U
DNA 1: CAATCTGAATTCCGGTCTCCC
DNA 2: TGGTGGCTACGACGGGATT
B26: CCGGGCU (DNA:RNA)
RNA: B4 RNA with U26C, C27G, U29G, G30C, G31U
DNA 1: CAATCTGAATTCCGGTCTCCC
DNA 2: TGGTGGCTACGACGGGATT
B27: GGGGCUU (DNA:RNA)
RNA: B1 RNA with A25G, A27G, A28G, A29C
DNA 1: CAATCTGAATTCCGGTCTCCC
DNA 2: TGGTGGCTACGACGGGATT
B28: CGGCUUU (DNA:RNA)
RNA: B1 RNA with A25C, A27G, A28C, A29U
DNA 1: CAATCTGAATTCCGGTCTCCC
DNA 2: TGGTGGCTACGACGGGATT
B29: CGGGCUU (DNA:RNA)
RNA: B1 RNA with A25C, A27G, A28G, A29C
DNA 1: CAATCTGAATTCCGGTCTCCC
DNA 2: TGGTGGCTACGACGGGATT
B30: GCGGGCU (DNA:RNA)
RNA: B1 RNA with A25G, G26C, A27G, A28G, A29G, U30C
DNA 1: CAATCTGAATTCCGGTCTCCC
DNA 2: TGGTGGCTACGACGGGATT
B31: CGGGGCU (DNA:RNA)
RNA: B1 RNA with A25C, A27G, A28G, A29G, U30C
DNA 1: CAATCTGAATTCCGGTCTCCC
DNA 2: TGGTGGCTACGACGGGATT
B32: GGGCUUU (DNA:RNA)
RNA: B1 RNA with A25G, A27G, A28C, A29U
DNA 1: CAATCTGAATTCCGGTCTCCC
DNA 2: TGGTGGCTACGACGGGATT
B33: GGGGGCU (DNA:RNA)
RNA: B1 RNA with A25G, A27G, A28G, A29G, U30C
DNA 1: CAATCTGAATTCCGGTCTCCC
DNA 2: TGGTGGCTACGACGGGATT

Residue numbers refer to the chain shown, from its start. In all, about 16,000 sequences were measured (“ka relative to ugcaugu”: median about 0.0091, highest 2% from about 0.032 on). What follows is part of a selection rich in the highest values, with near analogues and random picks from the rest.

In this test the target is T1, RBFOX1 RRM (Homo sapiens, UniProt Q9NWB1 109-208).
T1 sequence: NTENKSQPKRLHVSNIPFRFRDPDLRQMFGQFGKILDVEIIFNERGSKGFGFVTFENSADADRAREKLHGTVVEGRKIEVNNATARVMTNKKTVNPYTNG
Nature of the test: EMSA; HiTS-Eq, 1 nM pool, 10 min; buffer printed only for the single-RNA assays: 10 mM Tris pH 7.5, 150 mM NaCl, 3.4 mM EDTA, 0.001% NP-40, 30 C. To be noted: tags: His6 N-terminal (pET28a); label: 5' 32P. The essentials:
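Purified RbFox RRM, wild type or mutant, was incubated for 10 min in 50 µL with 1 nM of a 5′-radiolabelled RNA pool carrying 7 randomized nucleotides, whose flanks were annealed to DNA oligonucleotides, over a series of increasing protein concentrations. Unbound RNA was resolved on 8% native PAGE, cut out, reverse-transcribed, barcoded by PCR and sequenced on an Illumina HiSeq 2500. Relative association constants were derived from changes in read counts for each RNA species versus the control reaction and normalised to the cognate motif.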
Turning to B1, the binding signal was 0.00368 KA relative to UGCAUGU.
On to B2, for which the binding signal was 0.00079 KA relative to UGCAUGU.
For B3, the binding signal was 0.00511 KA relative to UGCAUGU.
For B4, the binding signal is 0.00654 KA relative to UGCAUGU.
B5: the binding signal is 0.0267 KA relative to UGCAUGU.
Turning to B6, the binding signal was 0.02 KA relative to UGCAUGU.
Take B7: the binding signal is 0.0227 KA relative to UGCAUGU.
Turning to B8, the binding signal was 0.0339 KA relative to UGCAUGU.
Regarding B9, the binding signal was 0.0531 KA relative to UGCAUGU.
In the case of B10, the binding signal was 0.0356 KA relative to UGCAUGU.
For B11, the binding signal is 0.0216 KA relative to UGCAUGU.
With B12, the binding signal is 0.0126 KA relative to UGCAUGU.
For B13 the value was 0.0239 KA relative to UGCAUGU; for B14, 0.0272 KA relative to UGCAUGU; for B15, 0.0268 KA relative to UGCAUGU.
Regarding B16, the binding signal was 0.0421 KA relative to UGCAUGU.
For the molecule B17, the binding signal was 0.00564 KA relative to UGCAUGU.
B18: the binding signal is 0.0103 KA relative to UGCAUGU.
For B19 the value was 0.0246 KA relative to UGCAUGU; for B20, 0.0153 KA relative to UGCAUGU.
Consider B21, for which the binding signal is 0.0123 KA relative to UGCAUGU.
For B22 the value was 0.0109 KA relative to UGCAUGU.
B23: the binding signal is 0.0111 KA relative to UGCAUGU.
Turning to B24, the binding signal is 0.0101 KA relative to UGCAUGU.
With B25, the binding signal is 0.0115 KA relative to UGCAUGU.
Then B26, with 0.00883 KA relative to UGCAUGU; and B27, with 0.033 KA relative to UGCAUGU.
For the molecule B28, the binding signal was 0.0187 KA relative to UGCAUGU.
With B29, the binding signal was 0.0317 KA relative to UGCAUGU.
Then B30, with 0.0197 KA relative to UGCAUGU; and B31, with 0.0294 KA relative to UGCAUGU.
As for B32, the binding signal is 0.0244 KA relative to UGCAUGU.
For B33 the value was 0.0377 KA relative to UGCAUGU.
